Test results as given in PubChem BioAssay AID624481 (The Scripps Research Institute Molecular Screening Center, 2012).

What follows are compounds tested against Prolyl endopeptidase-like (Mus musculus) (UniProt Q8C167) (assay: mouse PREPL enzyme inhibition by screening hits – biochemical, gel-based competitive ABPP, fluorescence, HTS hits, PREPL inhibitor project (AID 624481)). Conditions: purified mouse PREPL, at 20 µM, hits give high values; in the data active = inhibition above about 50%; inactive = the rest.
Sequence of Prolyl endopeptidase-like (Mus musculus) (Q8C167 whole entry, looked up): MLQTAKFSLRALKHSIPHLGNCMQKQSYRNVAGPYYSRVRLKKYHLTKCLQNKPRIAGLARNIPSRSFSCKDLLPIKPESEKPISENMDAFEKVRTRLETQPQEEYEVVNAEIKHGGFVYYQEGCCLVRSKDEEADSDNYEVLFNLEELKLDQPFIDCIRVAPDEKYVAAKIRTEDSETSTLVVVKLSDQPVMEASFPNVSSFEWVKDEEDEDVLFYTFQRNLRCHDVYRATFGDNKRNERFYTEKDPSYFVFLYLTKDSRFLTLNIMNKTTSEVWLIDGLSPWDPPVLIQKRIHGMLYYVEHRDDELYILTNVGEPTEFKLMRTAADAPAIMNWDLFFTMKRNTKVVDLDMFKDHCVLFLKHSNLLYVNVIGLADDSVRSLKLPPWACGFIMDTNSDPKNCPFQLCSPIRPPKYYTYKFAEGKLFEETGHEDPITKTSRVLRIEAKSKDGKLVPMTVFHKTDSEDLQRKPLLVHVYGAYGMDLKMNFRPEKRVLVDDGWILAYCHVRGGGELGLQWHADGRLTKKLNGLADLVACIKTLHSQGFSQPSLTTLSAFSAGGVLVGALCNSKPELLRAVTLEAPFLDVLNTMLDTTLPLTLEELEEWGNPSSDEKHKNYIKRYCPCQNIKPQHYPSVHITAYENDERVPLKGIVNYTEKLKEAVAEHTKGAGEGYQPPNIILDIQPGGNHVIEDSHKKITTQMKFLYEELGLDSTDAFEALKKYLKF

inhibition, inactive:
Cc1ccc(OCC(=O)Nc2ccc(N3CCN(C(=O)c4ccco4)CC3)cc2)cc1C 44%
CCC(CO)[n+]1c(C)cc(/C=C2\Sc3ccccc3N2Cc2ccccc2)cc1C (configuration not stated) -20%
Clc1ccc(-c2csc(=Nc3cccnc3)n2CCCn2ccnc2)cc1Cl -41%
C#CCOCCOCCOCCNc1nc(N2CCN(C(=O)[C@H](Cc3cc4ccccc4[nH]3)n3cc([C@@H](N)CC(C)C)nn3)CC2)nc(N2CCN(C(=O)[C@H](Cc3cc4ccccc4[nH]3)n3cc([C@@H](N)CC(C)C)nn3)CC2)n1 -82%
Cc1c(C#N)c(N=CN(C)C)c(C(=O)c2ccc(Br)cc2)n1-c1ccc(Cl)cc1 -59%
Cc1ccc(C)c(-c2nn(-c3cc(N4CCN(CCO)CC4)ccc3[N+](=O)[O-])c(=O)c3ccccc23)c1 7%
C=CC[n+]1c(/C=C2\C=Cc3cc(C)ccc3N2CC)ccc2ccccc21 -26%
CCCCN1C(=N)N([C@@H](CN2CCC[C@H]2CN2C(N)=NC[C@@H]2Cc2ccccc2)C(C)C)C[C@H]1Cc1ccccc1 -44%
Cc1ccc(C2CC(c3cccc(C)c3)n3nc(N)nc3N2)cc1 (configuration not stated) -40%
CC(=O)N1CCN(c2ccc(NCc3ccc(-c4cccc(Cl)c4)o3)cc2)CC1 39%
COc1ccc(N2CCN(C(=O)CN3C(=O)NC(C)(c4ccc5ccccc5c4)C3=O)CC2)cc1 (configuration not stated) -26%
CN(C)c1ccc(NC(=O)c2cccc(C(=O)Nc3ccc(N(C)C)cc3)n2)cc1 -170%
